Bioassay records from PubChem BioAssay.
Exocytosis inh: blocks lytic granule exocytosis; inhibition, % at 10 µM; actives 0.66% (n = 360,000); TALL-104 LAMP-1 surface exposure, flow cytometry; cells stimulated with thapsigargin and PMA;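 active = inhibition above about 55%, limit read from the data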
ALR H2O2 inh: blocks human ALR sulfhydryl oxidase activity. purified ALR, DTT oxidation, H2O2 HRP-luminol luminescence. AID 485317. P55789. inhibition, % (concentration not given with the values). actives 3.8% (n = 290,000);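 active = mean replicate inhibition above about 79%, with every replicate also reaching it, limit read from the data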
Target sequence (P55789 whole entry, looked up): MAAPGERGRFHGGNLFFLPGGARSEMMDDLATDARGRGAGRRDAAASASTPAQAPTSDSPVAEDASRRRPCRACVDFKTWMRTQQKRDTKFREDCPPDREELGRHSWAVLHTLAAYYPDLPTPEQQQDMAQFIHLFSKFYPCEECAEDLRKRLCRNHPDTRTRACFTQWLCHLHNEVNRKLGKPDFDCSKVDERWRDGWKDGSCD
JMJD2C inh: inhibitors of human GASC-1 (JMJD2C) demethylase | actives 0.069% (n = 330,000) | AID 2099 | inhibition, % at 2.35 µM | Q9H3R0 | GST-JMJD2C(1-420) H3K9me3 demethylation, DELFIA europium;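 active = more than half of a compound's replicate wells show inhibition beyond 50%, single wells judged on their own value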;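 also: signal counts dimethyl H3K9 product captured on neutravidin plate; 0% = median of DMSO wells and 100% = 0.3 times that DMSO median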
Target sequence (Q9H3R0 1-420 limits assumed): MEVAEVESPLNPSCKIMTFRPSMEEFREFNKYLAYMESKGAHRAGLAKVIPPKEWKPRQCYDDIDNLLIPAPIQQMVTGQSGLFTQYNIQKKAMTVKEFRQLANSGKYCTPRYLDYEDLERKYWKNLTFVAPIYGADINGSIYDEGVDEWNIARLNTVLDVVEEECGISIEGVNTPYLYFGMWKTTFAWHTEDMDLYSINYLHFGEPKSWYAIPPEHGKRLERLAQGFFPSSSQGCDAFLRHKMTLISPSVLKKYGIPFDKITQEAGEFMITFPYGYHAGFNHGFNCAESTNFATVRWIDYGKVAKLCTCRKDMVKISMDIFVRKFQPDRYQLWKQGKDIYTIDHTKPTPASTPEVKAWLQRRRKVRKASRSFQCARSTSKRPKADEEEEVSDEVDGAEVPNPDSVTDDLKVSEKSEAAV
beta cell repl: MIN6 beta-cell proliferation induction | MIN6 cells proliferation, ATPlite luminescence, 48 h; cells starved in 0.2% serum; 100% = growth in 10% serum | proliferation, % at 10 µM | actives 0.29% (n = 330,000);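 active = compounds whose signal lies at least 3.5 SD above the mean of all wells on their plate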;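 also: 0% = DMSO-treated cells in low-serum medium and 100% = 10% serum control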
M18AAP inhibitor: blocks P. falciparum M18 aspartyl aminopeptidase; recombinant PfM18AAP, H-Glu-NHMec fluorogenic cleavage; inhibition, % at 7.35 µM; actives 1.2% (n = 290,000);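 active = inhibition above the campaign mean inhibition over all tested compounds plus 3 SD, cut at about 28% in these data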;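 also: 0% = plate median of test compound wells and 100% = 2 mM ZnCl2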
SMARCA2 act: activators of SMARCA2 function; actives 1% (n = 370,000); activation, % at 9.1 µM; AID 652017; MG213 cells, MMTV-luciferase reporter, dexamethasone, overnight; in the data active = activation above about 7.8%;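 also: 0% = vehicle wells and 100% = reference activator wells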
SMARCA2 act conf: confirmation of SMARCA2 (BRM) function activators. shares compounds with SMARCA2 act. MG213 cells, MMTV-luciferase with dexamethasone, luminescence, overnight; MG213 cells expressing E1A, Rb sequestered; DMSO wells 0%, reference activator 100%. activation, % at 9.1 µM. actives 30% (n = 3,500);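 active = activation above its plate's cutoff, the mean activation of tested wells plus 3 SD, cut at about 7.9% in these data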
VP16 Luc act: GAL4-VP16 reporter activation counter-screen; shares compounds with SMARCA2 act; HEK293 GAL4-VP16 pG5luc reporter, luciferase luminescence; scaled: DMSO wells 0%, SAHA wells 100%; activation, % at 9.1 µM; actives 41% (n = 3,500);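 active = activation above the solvent-only control well mean plus 3 SD, averaged across control plates, cut at about 5.2% in these data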
Starred values were filed as active, the others as inactive; x = no result given. This is a sample that favours compounds with a hit; in the whole collection about 5.4% have one here.

SMILES | Exocytosis inh | ALR H2O2 inh | JMJD2C inh | beta cell repl | M18AAP inhibitor | SMARCA2 act | SMARCA2 act conf | VP16 Luc act
CCC(=O)Nc1cc(C(=O)OCC(=O)c2ccccc2)ccc1C | 3 | -4 | 2 | 0 | -6 | 11* | 4 | 7.7*
COc1cc(NC(=O)C2CCCN(S(=O)(=O)c3cc(OC)ccc3OC)C2)cc(OC)c1 (stereo unspecified) | x | x | x | x | x | -7 | x | x
CC(=O)NCc1ccc(C(=O)CCl)s1 | 1 | -2 | 0 | -6 | 3 | 9.0* | 10* | 8.0*
COc1ccc(CNC(=O)c2ccc(C(C)C)cc2)cc1 | -1 | -7 | -1 | -4 | 2 | 11* | 7 | 17*
Cn1c(O)c(N=NC(=O)CNC(=O)c2ccccc2)c2cc(Br)ccc21 | 6 | 2 | -5 | -1 | 0 | -2 | x | x
COc1ccc(CN2CCNC(=O)C2CC(=O)O)cc1OC (stereo unspecified) | -2 | -2 | 2 | 5 | 0 | 12* | -1 | 0
Cc1cc(C)c(C(=O)c2cccs2)c(C)c1 | -3 | x | x | x | x | 6 | x | x
S=c1[nH]nc(-c2ccc(Cl)cc2Cl)n1-c1ccccc1 | -1 | 49 | -18 | -1 | 11 | 16* | 6 | 6.4*
Nc1[nH]c(C(=O)c2ccccc2)c(-c2ccc3c(c2)OCO3)c1C(=O)NCCc1c[nH]c2ccccc12 | x | x | x | x | x | -1 | x | x
Oc1ccc(NC(=S)N=Nc2c(O)[nH]c3ccccc23)cc1 | 1 | 5 | -6 | -3 | 24 | 9.7* | 4 | 15*
CCCCOc1ncnc2c1[nH]c1ccc(OC)cc12 | x | -16 | 19 | -2 | -4 | 0 | x | x
CCOC(=O)C1CCN(C(=O)Cn2cnc3sc(C)c(S(=O)(=O)N4CCC(C)CC4)c3c2=O)CC1 | -2 | -4 | 20 | 0 | -4 | 8.1* | -2 | -1
CN1CCN(c2ccc(-c3cc(NC=O)c4ncc(-c5ccc(F)cc5)n4c3)cc2)CC1 | 8 | x | x | x | x | 10* | 14* | 12*
CCOC(=O)C1(Cc2ccccc2)C(=O)Nc2ccccc21 (stereo unspecified) | -2 | -1 | -1 | 1 | x | -1 | x | x
Oc1ccc(-c2nc3ccccc3s2)c(O)c1 | 0 | 27 | 7 | -1 | 4 | 14* | 6 | 10*
O=C(NCc1ccc2c(c1)OCO2)c1ccco1 | 0 | -15 | -1 | -1 | 4 | -1 | x | x
COc1cccc(-c2nn3c(-c4cccc(C)c4)nnc3s2)c1 | 0 | 2 | -3 | 0 | 0 | 11* | 5 | 5
COc1ccc(/C=C/c2noc(-c3ccccc3O)n2)cc1 | 2 | 0 | -1 | -3 | -4 | 8.6* | 7 | 7.0*
Cc1noc(C)c1-c1ccc(C(=O)Nc2ccccc2)c2occc12 | -6 | x | x | x | x | 12* | 4 | 16*
O=C(CSc1nnc(-c2cnccn2)n1-c1ccccc1)c1ccc(F)cc1 | x | x | x | x | x | 2 | x | x
CCCCCCCCN1C(=O)[C@@H](CC(=O)N2CCN(C(=O)c3ccco3)CC2)C[C@@]2(C(=O)OC)C1=C[C@H](COCc1ccccc1)O[C@@H]2C | x | x | x | x | x | -1 | x | x
COc1ccc(Br)cc1/C=N/Nc1ccccn1 | 12 | -2 | 1 | -2 | -7 | 1 | x | x
Clc1ccc(-n2ncc3c(NCc4ccccn4)ncnc32)cc1 | 0 | -4 | 1 | -2 | 11 | 11* | 11* | 6.0*
Fc1cccc(NC(=S)NNc2c3ccccc3nc3ccccc23)c1 | 1 | x | -25 | x | 2 | -1 | x | x
Cc1cccc(-n2c(C)n[nH]c2=S)c1 | -1 | -5 | 1 | 2 | 15 | -4 | x | x
SMILES | Exocytosis inh | ALR H2O2 inh | JMJD2C inh | beta cell repl | M18AAP inhibitor | SMARCA2 act | SMARCA2 act conf | VP16 Luc act
N#C/C(=N\Nc1cccc(F)c1)C(=N)N1CCCCCC1 | -2 | x | -2 | -4 | -3 | 8.5* | 7 | 11*
CCc1nc(SCc2ccc(OC)cc2)n[nH]1 | 2 | -7 | 17 | -1 | -11 | -1 | x | x
CCOC(=O)N1CCN(C(=O)c2cc3c(=O)n4ccccc4nc3s2)CC1 | 1 | -5 | -5 | 0 | 0 | 2 | x | x
CCOC(=O)/C(C#N)=C\N(C)C | -1 | 2 | 1 | 0 | 0 | -1 | x | x
Cc1ccc(-c2nc3ccc(C)cn3c2CC2CCCCC2)cc1 | 15 | x | x | x | x | 8.1* | 1 | 5.1*
CSc1ncccc1C(=O)OCC(=O)NC1CCCC1 | -1 | 0 | -1 | 0 | x | 8.6* | -1 | 0
C[C@@H]1COc2cccc(F)c2S(=O)(=O)N1C | x | x | x | x | x | -1 | x | x
COC(=O)c1ccc2c(c1)NC(=O)c1ccccc1S2 | -6 | 2 | 3 | 1 | 4 | -3 | x | x
CCOc1ccc(-n2c(SCC(=O)Nc3cccc4ccccc34)nnc2-c2ccco2)cc1 | x | x | x | x | x | -5 | x | x
Cc1ccc(O)c(Nc2nc(-c3ccccc3)nc3ccccc23)c1 | -10 | -2 | -47 | -2 | -8 | 0 | x | x
COc1ccccc1N/C=C/c1onc(C)c1[N+](=O)[O-] | -2 | 20 | -10 | -4 | 1 | 1 | x | x
CCOC(=O)c1ccc(N2Cc3ccccc3C2=N)cc1 | -2 | -2 | -3 | 0 | -4 | 12* | 11* | 3
COCCN1Cc2cc(C(=O)OC)c3c(c2C1=O)c1ccccc1n3S(=O)(=O)c1ccc(C)cc1 | x | x | x | x | x | -5 | x | x
Cc1ccc(NC(=O)/C(Cl)=C\c2ccccc2)cc1 | -7 | -10 | -2 | -5 | x | 4 | x | x
COc1ccc(C2=NN(C(=O)c3ccco3)C(c3cccs3)C2)cc1OC (stereo unspecified) | -2 | x | x | x | x | 12* | 18* | 5
CCCCNC(=O)c1cc2c(=O)n3cccc(C)c3nc2n(Cc2ccncc2)c1=N | 1 | 6 | -1 | 0 | 2 | 9.7* | 13* | -1
Cc1cc(C(=O)NCc2ccccc2Br)no1 | 1 | 0 | 1 | -1 | 2 | 9.4* | 1 | 1
